Measured values taken from PubChem BioAssay AID435005 (Broad Institute, 2010).
Among all 300,000 compounds or so, about 2,400 (0.8%) were called active.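 The calls were made as follows: active = Every replicate reaches about 75%, or at least half do and their mean reaches it too (limit read from the data); inconclusive = At least half of replicates reach the limit but their mean does not; inactive = Under half of replicates reach the limit.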 The sample as a whole holds a higher share of actives than the screen did.

Test: INS-1E beta cell survival under cytokines – luminescence, primary screen (AID 435005);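 also: 0% = cytokine-treated negative control wells and 100% = positive control rescue; higher means more ATP so stronger rescue from cytokine killing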
Conditions: INS-1E cytokine-induced death, ATP luminescence, 48 h; stronger effect = higher value; percent of positive-control rescue, neutral wells zero; concentration not given here

Structure (SMILES)	protection from apoptosis
Cc1cc(C)cc(OCC(=O)Nc2ccc(N3CCOCC3)cc2N2CCOCC2)c1	1.95% (inactive)
O=C(Nc1ccon1)c1nc[nH]c1C(=O)NCc1ccccc1	2.59% (inactive)
Oc1ccccc1/C=N/n1c(-c2cccs2)n[nH]c1=S	-8.28% (inactive)
COc1ccc(S(=O)(=O)N(C)C[C@@H]2Oc3ccc(NS(=O)(=O)c4cn(C)cn4)cc3C(=O)N([C@@H](C)CO)C[C@@H]2C)cc1	-2.08% (inactive)
CCOc1cc(N2CCOCC2)c(OCC)cc1NC(=O)COc1cccc(Cl)c1	0.61% (inactive)
O=C(N/N=C/c1ccc([N+](=O)[O-])o1)c1cn(-c2ccccc2)nc1-c1ccc(F)cc1	-1.79% (inactive)
Fc1ccc2cnc(-c3ccccc3)cc2c1	-4.87% (inactive)
Cc1ccc(C)c(S(=O)(=O)N2CCN(C(=O)Nc3ccccc3)CC2)c1	-4.43% (inactive)
O=C(Cc1ccc(Cl)c(Cl)c1)Nc1ccc(SC(F)F)cc1	-2.99% (inactive)
CCCCCCc1cc2cc(-c3nnc(-c4ccccc4)o3)c(=O)oc2cc1O	119% (active)
COc1cc(NS(=O)(=O)c2ccc(NC(C)=O)cc2)cc(OC)c1	25.4% (inactive)
Cc1cccc(NC(=O)Nc2nnc(-c3ccccc3)o2)c1	-2.12% (inactive)
CCOC(=O)c1c(NC(=O)c2ccc(S(=O)(=O)N(C)CC3CCCO3)cc2)sc2c1CC(C)(C)NC2(C)C (stereo unspecified)	25.6% (inactive)
Cc1cccc2nc(CSc3nc4[nH]ncc4c(=O)n3-c3cccc(Cl)c3)cc(=O)n12	92.7% (active)
O=C(OCCN1C(=O)c2ccccc2C1=O)[C@@H]1CC(O)CN1S(=O)(=O)c1ccccc1[N+](=O)[O-] (stereo partly specified)	4.37% (inactive)
Cc1nc(Cl)cc(N/N=C/c2ccccc2)n1	0.482% (inactive)
COc1ccc(S(=O)(=O)Nc2cccc3c2O[C@H](CN(C)S(=O)(=O)c2ccc(OC)cc2)[C@@H](C)CN([C@H](C)CO)C3=O)cc1	-7.76% (inactive)
CCOC(=O)C1=C(CCc2ccccc2)NC(=O)NC1c1ccc2ccccc2c1 (stereo unspecified)	93.7% (active)
CN(CC(=O)Nc1ccc(Cl)cc1)CC(=O)Nc1cccc2ccccc12	0.976% (inactive)

Structure (SMILES)	protection from apoptosis
CCOC(=O)c1cnc(-n2nc(C)cc2C)nc1Nc1cccc(C(C)=O)c1	8.92% (inactive)
CC(OC(=O)c1cc2ccccc2[nH]1)C(=O)N(C)c1ccccc1 (stereo unspecified)	-1.05% (inactive)
C=CCC[C@@H](Cc1ccc(F)cc1)C(=O)OC[C@@H](C)NC(=O)[C@H](CC=C)CC(=O)N(CCO)Cc1ccccc1	-3.2% (inactive)
Cc1ccc(SCc2c(C(=O)N/N=C/C3CC=CCC3)nnn2-c2nonc2N)cc1 (stereo unspecified)	-2.44% (inactive)
CC[C@@H]1CCCCc2ccccc2[C@@H](C(=O)C[C@H](O)CC(C)=O)OC1=O	-2.96% (inactive)
COc1ccccc1CNC(=O)COC(=O)c1cccs1	-8.13% (inactive)
COc1ccc(C2=Nn3c(nnc3-c3ccccc3OC)SC2)cc1OC1CCCC1	31.3% (inactive)
COc1ccc(CCNC(=O)COC(=O)Cc2ccccc2F)cc1	-2.5% (inactive)
COc1ccc(C(=O)NCC2CCCCC2)cc1S(=O)(=O)N1CCCC1	-0.303% (inactive)
CCc1cccc(CC)c1NC(=S)Nc1ccc2cn[nH]c2c1	-5.93% (inactive)
CCOC(=O)c1c(-c2ccc(C)cc2)csc1/N=C(\C)C1=C(O)c2ccccc2C1=O	-5.12% (inactive)
COc1ccc(-c2c(C#Cc3ccsc3)c3cc(-c4ccc(CN5CCOCC5)cc4)ccc3n2C)cc1	-5.34% (inactive)
CC1CCCCC1NCC(=O)Nc1ccccc1C(=O)Nc1ccccc1 (stereo unspecified)	4.75% (inactive)
COc1ccc(CC(=O)Nc2nc(-c3ccc(F)c(F)c3)cs2)cc1OC	97.5% (active)
COc1cccc(NC(=O)NCc2ccc(F)cc2)c1	-3.25% (inactive)
CCCCCCCCCCOC(=O)Cn1c(COc2ccc(C)cc2)[n+](C)c2ccccc21	112% (active)
C/C(N)=C(/C#N)C(=O)COC(=O)c1cc(-c2cccc(Br)c2)nc2ccccc12	-5.26% (inactive)
Cc1cc(C(=O)N/N=C/c2ccccn2)c2ccccc2n1	-6.79% (inactive)
FC(F)(F)c1nc2ccccc2nc1N/N=C/c1ccc(Cl)cc1	7.12% (inactive)

Structure (SMILES)	protection from apoptosis
CCN(CC)C(=O)[C@H]1CC(CC(=O)NCc2ccco2)C(=O)N2CCc3c([nH]c4ccccc34)[C@]12C (stereo partly specified)	-1.53% (inactive)
CCOc1ccc2nc(NC(=O)c3cc([N+](=O)[O-])ccc3N3CCOCC3)sc2c1	32.1% (inactive)
Cc1ccc(S(=O)(=O)N2CCN(C(=O)Cn3c(=O)cnc4ccccc43)CC2)c(C)c1	3.1% (inactive)
CC1CCCCC1NC(=O)COc1ccc(C#N)cc1 (stereo unspecified)	0.693% (inactive)
CC(C)(C)C(=O)Nc1ccc(C(=O)N/N=C/c2ccccc2OC(=O)c2ccc(Cl)cc2Cl)cc1	87.8% (active)
CCOc1ccc(NC(=O)CCC(=O)N/N=C/c2ccc([N+](=O)[O-])s2)cc1	-9.66% (inactive)
CCOC(=O)c1ccc(NC(=O)Cn2cnc3cc(C)c(C)cc32)cc1	105% (active)
O=C(COC(=O)COc1ccccc1F)Nc1cccc(S(=O)(=O)N2CCCCC2)c1	-4.07% (inactive)
O=C(Nc1nc2ccc([N+](=O)[O-])cc2s1)c1ccc(S(=O)(=O)N2CCCc3ccccc32)cc1	113% (active)
Cc1cccc(NC(=S)Nc2ccc3cn[nH]c3c2)c1	124% (active)
CCn1nnc2cc(C(=O)Nc3ccc(C(=O)OC(C)C)cc3)ccc21	1.63% (inactive)
Cc1ccc(CNC(=O)COC(=O)C2CCC2)cc1	-16.3% (inactive)
COc1ccccc1NC(=O)CCCc1c[nH]c2ccccc12	6.21% (inactive)
Cn1c(=O)[nH]c(=O)c2c1nc(N1CCN(C(c3ccccc3)c3ccccc3)CC1)n2CCO	99.9% (active)
CCCCCCCCCCOC(=O)Cn1c(COc2cccc(OC)c2)[n+](C)c2ccccc21	109% (active)
Cc1ccc(S(=O)(=O)N2CCN(c3ncnc4ccccc34)CC2)cc1	102% (active)
Cc1ccc(NC(=O)/C(=C/c2ccc([N+](=O)[O-])cc2)NC(=O)c2ccccc2)cc1	-0.596% (inactive)
CN(C)C(=O)COC(=O)c1cccc(S(=O)(=O)N2CC3(C)CC2CC(C)(C)C3)c1 (stereo unspecified)	-3.78% (inactive)
